# In the supplement of paper PMC11417369:
# ± gives the standard deviation of the averaged measurements. Whole data set: some 25,000 sequences, median “ln(normalized median fluorescence intensity)” near 8.9, cut for the highest 2% near 10. Shown is part of a subset that was picked to be rich in the highest values.
# Tested on: PfAP2-LT AP2 domain (GST-tagged)
# Assay: gcPBM binding intensity (ln(normalized median fluorescence intensity)); higher = stronger DNA binding
# Method in brief: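 An Agilent 4 × 180k array of primer-extended double-stranded 36-bp intergenic genomic probes, with negative controls, was incubated for 1 h with GST-tagged P. falciparum DNA-binding domains expressed in E. coli. Alexa488 anti-GST antibody detected bound protein, scanned at 488 nm. Binding intensity is the highest Masliner-normalised natural-log median intensity across replicate spots of either probe orientation.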
row,Sequence,gcPBM binding intensity (ln)
1,GTGTATTTATGTTATACACACAAAAATATTTTGTAT [CACACA_site4305],9.01 ± 0.33
2,TCTTGTATACGGCATGCATGTTAGCACATACGGACA [TGCATGCA_site146],8.9 ± 0.32
3,GTATATATATACCATTGTACTTTCGTAAAAATATTT [XGTACX_site4846],8.8 ± 0.4
4,AGAAAAAAATAATGTACACACACATATATGTTTATA [CACACA_site7946],9.14 ± 0.36
5,TATAAAATACTGTATCGATGGGGGAGGGCGCAGGGG [TGCATGCA_negctrl_site250],10.4 ± 0.16
6,AACACATACAAACACACACACAAAAAAAAAAAAAAA [CACACA_site393],9.65 ± 0.49
7,TAAATACTAATATGTACACACATATAGATATAGATT [CACACA_site7247],8.96 ± 0.38
8,ATGTTACACCGACACACACACATAAAAAAACAAAAA [CACACA_site5750],9.61 ± 0.42
9,AAAAGTATATATTCAGTGCATAGTCTTTAAATATAA [GTGCAC_site9522],8.7 ± 0.38
10,ATTAATTATTTCAATGCATGTGAACACTATATATAA [TGCATGCA_site600],8.84 ± 0.42
11,GATACCTATAGACACACACACATACCTATATACATA [CACACA_site7586],9.66 ± 0.47
12,AATATAAGCAAATACACACACACATATAAATATGTA [CACACA_site7741],9.85 ± 0.35
13,GTTTTATAAAAAGGCGCACACATATACATAAATATA [CACACA_site1864],9.37 ± 0.47
14,AAAAAAAAAAGACACACACACACATAAATATAAATA [CACACA_site6215],10.2 ± 0.42
15,AAAATGAACAAACACACACACATATATATATATATA [CACACA_site2403],10.27 ± 0.057
16,TATACACGCGGACACACACACACACGCAAAAAAAAA [CACACA_site6377],10 ± 0.23
17,ATTTAATAAAAAAAAAAAATATTGTAGAATATGATG [GTGCAC_negctrl_site195],8.27 ± 0.52
18,ACATATAAATATATTACACACACACTAAAAAAATAA [CACACA_site6209],9.69 ± 0.27
19,GTTTGGTGGTGTTTTGGTACGTACGGGGGGGTATGT [XGTACX_site1983],10.9 ± 0.18
20,AGTATACACGAACACACACACACATATATAAATATA [CACACA_site6913],10.2 ± 0.4

row,Sequence,gcPBM binding intensity (ln)
1,CAATCAAATGGACACACACACACCTAAACATAAAAG [CACACA_site5524],10 ± 0.3
2,ATTTTCTATTTTATTTGTACGTAATTTAATTTTTTT [XGTACX_site3609],8.96 ± 0.53
3,AGATAGATACATACACGTACATATATATATACACAT [XGTACX_site4755],9.18 ± 0.35
4,TATTAAACGAAACACACACACACACCCATATATAAA [CACACA_site759],10.23 ± 0.099
5,TTCTATTCAAATGCAAAATTATTAAATAAAAAATAA [GTGCAC_negctrl_site708],8.31 ± 0.43
6,TATACACATAGACACACACACATACACGCACATACA [CACACA_site6908],9.99 ± 0.17
7,TAATTATGCGGACACACACACACACCCAACTAAAAA [CACACA_site5427],9.9 ± 0.26
8,TATACATACATACATACACACACACCGATATATACA [CACACA_site8184],9.89 ± 0.11
9,ATATATATATATATATGTACATATACACATGTGTGC [XGTACX_site168],10.14 ± 0.099
10,ATAAATAAAACAACAGTGCAATAAAATTAGTTGAGG,9.07 ± 0.54
11,ATGCAAATGTGCATCACACACACTAATGGGTATGTA [CACACA_site2893],9.41 ± 0.31
12,CGTTTATTAAACTTGACACACACACCCCCACATATA [CACACA_site8151],9.975 ± 0.064
13,ATCAAATAATAGCAAACACACAAAAAATAAAAAAAA [CACACA_site4146],9.04 ± 0.47
14,TGAACACAGACAAATACACACAAAAAAAATAAATAA [CACACA_site4298],9.28 ± 0.57
15,CATACATACAAACACACACACATATATATACATACA [CACACA_site852],10.1 ± 0.38
16,GAATATTAAACAAACACACACACATATATATATATA [CACACA_site3382],10.1 ± 0.2
17,AGGATACACAGACACACACACATATATATATATATA [CACACA_site907],10.47 ± 0.064
18,ATATATTACAATATATGTACTTAATTTGCTTAAATA [XGTACX_site7912],8.6 ± 0.52
19,AAAAAATCACGACACACACACACACTAAAAAAAAAA [CACACA_site6792],10.1 ± 0.2
20,TTAATCATAAAAGTCACACATAATAAGAAAAAGCTT [CACACA_site4616],8.78 ± 0.37

row,Sequence,gcPBM binding intensity (ln)
1,ACGATGTTCATCACTACACACACAAAGAAATATATA [CACACA_site8859],9.26 ± 0.37
2,TGCACAGACGGACACACACACAACTAAAAAATAATG [CACACA_site5424],9.69 ± 0.61
3,CACGCATACAGACACACACACACACCGATATATATA [CACACA_site8113],10.1 ± 0.37
4,CACATACACATACACATACACACGCATAGAAACATA [CACACA_site2136],9.71 ± 0.28
5,TTTTTAGAAAAGGTTATAAAAAATTAATTGAAAAAA [GTGCAC_negctrl_site289],8.05 ± 0.47
6,TTATTTAAAATTTTTATGCGTATATATATAGGAACA [CACACA_negctrl_site388],8.35 ± 0.39
7,AGTAATTTAAGGAATACACACAAGAAAAAAATAAGA [CACACA_site6177],9.13 ± 0.61
8,TATTTGTAAATCGATACACACATATAGATTAATATA [CACACA_site6237],8.88 ± 0.35
9,ACAAGGAATATATAAGATAATTTTAAATATAACACG [CACACA_negctrl_site1734],8.73 ± 0.51
10,TAACATATTAATAACATATTTATAATATATTAATAA [TGCATGCA_negctrl_site243],8.34 ± 0.43
11,TATAGATACATATACACACACACACCGACATATATA [CACACA_site9138],10.2 ± 0.14
12,TTTTTATTTATTAATACACACACACCCACCCACAAA [CACACA_site7965],9.805 ± 0.064
13,AAATCTTAATAAAGTTGTACATAATTATGTTTAATA [XGTACX_site3348],8.55 ± 0.49
14,TATTGCCCTGGACACACACACATATATATATATATA [CACACA_site5389],10.2 ± 0.064
15,TAATTTAGTATCTTTACATGCGGGCATTATGTCATA [TGCATGCA_site167],8.74 ± 0.4
16,ACAAAAGGGGAATACACACACATATATAAATAAATA [CACACA_site7111],9.59 ± 0.6
17,TCATAGTATAAACACACACACACACCCATATATATA [CACACA_site8512],10.1 ± 0.31
18,AATTAACCGAAACACACACACATATATATATATATA [CACACA_site3963],10.24 ± 0.064
19,ATTTGGCAGAAACACACACACACACCCACCCACATA [CACACA_site589],10.2 ± 0.35
